For seven molecules, Potency and outcome results are on record in PubChem BioAssay (Tox21).

Inconclusive results are not listed. Activity calls are given as the source filed them. Unless noted, calls come from the whole dose curve; as a rule, active = well fitted curve in the direction sought with a large enough effect in the repeat runs; inconclusive = weak or mixed curves; inactive = no such curve, though single readings can be large; an effect the other way counts as inactive or inconclusive.

The nature of experiment [1]: qHTS assay to test for compound auto fluorescence at 535 nm (green) in HEK293 cells (AID 720680).
Experiment [2] is described as follows: qHTS assay to test for compound auto fluorescence at 460 nm (blue) in HEK293 cell free culture (AID 720681). The method, boiled down:
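Compounds were added to cell-free DMEM with 10% FBS and fluorescence read directly. The blue channel used 405 nm excitation and 460 nm emission, with triamterene as the reference fluorophore.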

A short description of experiment [3]: qHTS assay to test for compound auto fluorescence at 535 nm (green) in HEK293 cell free culture (AID 720682). Put shortly: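 Read-out: 485/535 nm fluorescence intensity, calibrated against fluorescein. Medium only (DMEM + 10% FBS, no cells); test compound or DMSO vehicle added by pintool before plate reading.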
Experiment [4] in a line: qHTS assay to test for compound auto fluorescence at 590 nm (red) in HEK293 cell free culture (AID 720683). Put shortly: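 Cell-free wells of DMEM with 10% FBS received compound, and intrinsic fluorescence was read at excitation/emission 540/590 nm. Values expressed as equivalence to Rose Bengal sodium.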
Experiment [5] in a line: qHTS assay to test for compound auto fluorescence at 590 nm (red) in HepG2 cell free culture (AID 720684). The method, boiled down:
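Compounds are added to culture medium (MEM, 10% FBS) lacking cells, then fluorescence is read at excitation 540 nm, emission 590 nm, with Rose Bengal sodium as the equivalency standard.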

Experiment [6] can be described thus: qHTS assay to test for compound auto fluorescence at 460 nm (blue) in HepG2 cell free culture (AID 720685). The method, boiled down: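 Compound (23 nL) or DMSO pinned into cell-free MEM with 10% FBS; blue fluorescence read at 405/460 nm excitation/emission, expressed as auto-fluorescence equivalency to triamterene.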
Experiment [7] in a line: qHTS assay to test for compound auto fluorescence at 535 nm (green) in HepG2 cell free culture (AID 720686).
Experiment [8] in a line: qHTS assay to test for compound auto fluorescence at 460 nm (blue) in HepG2 cells (AID 720687). The method, boiled down:
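HepG2 cells in MEM with 10% FBS, attached overnight at 37 C, were exposed to compound or DMSO for 1 hr at 37 C, 5% CO2. Blue fluorescence was read at 405/460 nm, with triamterene as reference fluorophore.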

Experiment [9] has as its target Glucocorticoid receptor (Homo sapiens) (UniProt P04150). The experiment can be described thus: qHTS assay to identify small molecule agonists of the glucocorticoid receptor (GR) signaling pathway (AID 720691; active = well fitted activation curve with a large enough effect in the signal ratio in the repeat runs, not every such curve was filed as active; the % refers to the signal ratio). To be noted: GR-bla HeLa, beta-lactamase reporter ratio, 18 h; activation: at 62.4 µM (top of the series). The method, boiled down: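 Beta-lactamase reporter activity, read as fluorescence intensity, was measured in GR-bla HeLa cells exposed to compounds for 18 h at 37 C and then loaded with LiveBLAzer B/G FRET substrate for 2 h at room temperature.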

Experiment [10] shares this target. Put plainly: qHTS assay to identify small molecule antagonists of the glucocorticoid receptor (GR) signaling pathway (AID 720692; active = well fitted inhibition curve with a large enough effect in the signal ratio in the repeat runs, not every such curve was filed as active; the % refers to the signal ratio). Put shortly: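 Fluorescence from cleaved LiveBLAzer B/G FRET substrate reports GRE-driven beta-lactamase in HeLa cells; compounds are tested against 5 nM dexamethasone (final) over 18 h at 37 C, substrate incubation 2 h at room temperature.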

The nature of experiment [11]: qHTS assay to identify small molecule antagonists of the glucocorticoid receptor (GR) signaling pathway - cell viability counter screen (AID 720693). Note: nearly all actives have a fitted effect of over 55% in size.
Experiment [12] can be described thus: qHTS assay for identifying genotoxic compounds that show differential cytotoxicity against isogenic chicken DT40 cell lines with known DNA damage response pathways - Rev3 mutant cell line (AID 743014). Note: nearly all actives have a fitted effect of over 55% in size.
A short description of experiment [13]: qHTS assay for identifying genotoxic compounds that show differential cytotoxicity against isogenic chicken DT40 cell lines with known DNA damage response pathways - Rad54/Ku70 mutant cell line (AID 743015). Note: nearly all actives have a fitted effect of over 60% in size. Note: potency is the fitted concentration of half-maximal effect.
Experiment [14] is described as follows: qHTS assay to identify small molecule antagonists of the androgen receptor (AR) signaling pathway - cell viability counter screen (AID 743033; note: nearly all actives have a fitted effect of over 45% in size).
Experiment [15] is described as follows: qHTS assay to identify small molecule antagonists of the androgen receptor (AR) signaling pathway using the MDA cell line - cell viability counter screen (AID 743041; note: nearly all actives have a fitted effect of over 45% in size). Put shortly: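 Same-well cytotoxicity was assessed by CellTiter-Fluor in MDA-kb2 AR-luc cells after 16 h of compound treatment under R1881 agonism.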
Experiment [16] has as its target Androgen receptor (Homo sapiens) (UniProt P10275). The experiment can be described thus: qHTS assay to identify small molecule antagonists of the androgen receptor (AR) signaling pathway (AID 743035; active = well fitted inhibition curve with a large enough effect in the signal ratio in the repeat runs, not every such curve was filed as active; the % refers to the signal ratio). Put shortly: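 Cell line: GeneBLAzer AR-UAS-bla GripTite (HEK293). Stimulus: R1881 added after compound. Exposure: 16 h, 37C, 5% CO2. Readout: LiveBLAzer B/G FRET fluorescence after 2 h at room temperature.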

For experiment [17] the target is unchanged. Put plainly: qHTS assay to identify small molecule agonists of the androgen receptor (AR) signaling pathway (AID 743036; active = well fitted activation curve with a large enough effect in the signal ratio in the repeat runs, with a control signal flat, not every such curve was filed as active; the % refers to the signal ratio). The method, boiled down:
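HEK293 cells stably carrying a UAS-driven beta-lactamase reporter (GeneBLAzer AR-UAS-bla-GripTite) were plated at 2,000 cells/well, rested 4 h at 37C, then exposed to compounds in DMSO for 16 h. LiveBLAzer B/G FRET substrate was added for 2 h at room temperature; fluorescence read.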

For experiment [18] the target is unchanged. Put plainly: qHTS assay to identify small molecule agonists of the androgen receptor (AR) signaling pathway using the MDA cell line (AID 743040; note: nearly all actives have a fitted effect of over 20% in size). The method, boiled down:
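Human breast carcinoma MDA-kb2 reporter cells (MMTV-luc, AR/GR elements) were treated for 16 h at 37C in 0% CO2 following a 5 h settling period. Signal was quantified by ONE-Glo luminescence.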

Experiment [19] has the same target. The experiment can be described thus: qHTS assay to identify small molecule antagonists of the androgen receptor (AR) signaling pathway using the MDA cell line (AID 743042; note: nearly all actives have a fitted effect of over 55% in size). The method, boiled down:
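MDA-kb2 breast carcinoma cells carrying MMTV-luciferase (AR/GR responsive) were co-treated with compounds and the agonist R1881 for 16 h at 37C. Inhibition read as ONE-Glo luminescence; CellTiter-Fluor fluorescence measured in parallel for cytotoxicity.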

Experiment [20] can be described thus: qHTS assay for identifying genotoxic compounds that show differential cytotoxicity against isogenic chicken DT40 cell lines with known DNA damage response pathways - wild type cell line (AID 743012). Note: nearly all actives have a fitted effect of over 60% in size. Note: potency is the fitted concentration of half-maximal effect. Put shortly: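 Quantitative HTS on parental DT40 cells: 40 h compound treatment at 37 C/5% CO2, with viability then determined by CellTiter-Glo luminescence. Values serve as the DNA repair-proficient reference for differential cytotoxicity.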

Chain of Glucocorticoid receptor (Homo sapiens) (P04150 whole entry, looked up): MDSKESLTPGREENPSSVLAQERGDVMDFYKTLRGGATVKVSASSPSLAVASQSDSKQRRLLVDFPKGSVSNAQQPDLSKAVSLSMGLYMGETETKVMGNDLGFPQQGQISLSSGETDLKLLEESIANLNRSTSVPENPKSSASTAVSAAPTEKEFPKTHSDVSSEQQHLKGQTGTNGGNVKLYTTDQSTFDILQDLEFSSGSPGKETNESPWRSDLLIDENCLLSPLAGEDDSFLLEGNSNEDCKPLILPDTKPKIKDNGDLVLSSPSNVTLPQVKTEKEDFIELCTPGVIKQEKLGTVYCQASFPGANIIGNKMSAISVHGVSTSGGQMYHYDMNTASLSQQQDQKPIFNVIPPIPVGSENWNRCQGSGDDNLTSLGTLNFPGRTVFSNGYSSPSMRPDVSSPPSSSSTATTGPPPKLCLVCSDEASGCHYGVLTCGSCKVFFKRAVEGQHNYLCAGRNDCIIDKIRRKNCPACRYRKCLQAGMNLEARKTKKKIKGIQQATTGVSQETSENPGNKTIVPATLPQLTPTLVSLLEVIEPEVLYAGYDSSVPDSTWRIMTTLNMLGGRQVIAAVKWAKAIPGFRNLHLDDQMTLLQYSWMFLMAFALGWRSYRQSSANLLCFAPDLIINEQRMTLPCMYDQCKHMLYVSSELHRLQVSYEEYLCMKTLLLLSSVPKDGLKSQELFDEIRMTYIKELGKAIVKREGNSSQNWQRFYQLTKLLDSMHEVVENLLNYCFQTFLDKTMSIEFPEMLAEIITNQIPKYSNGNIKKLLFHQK
Chain of Androgen receptor (Homo sapiens) (P10275 whole entry, looked up): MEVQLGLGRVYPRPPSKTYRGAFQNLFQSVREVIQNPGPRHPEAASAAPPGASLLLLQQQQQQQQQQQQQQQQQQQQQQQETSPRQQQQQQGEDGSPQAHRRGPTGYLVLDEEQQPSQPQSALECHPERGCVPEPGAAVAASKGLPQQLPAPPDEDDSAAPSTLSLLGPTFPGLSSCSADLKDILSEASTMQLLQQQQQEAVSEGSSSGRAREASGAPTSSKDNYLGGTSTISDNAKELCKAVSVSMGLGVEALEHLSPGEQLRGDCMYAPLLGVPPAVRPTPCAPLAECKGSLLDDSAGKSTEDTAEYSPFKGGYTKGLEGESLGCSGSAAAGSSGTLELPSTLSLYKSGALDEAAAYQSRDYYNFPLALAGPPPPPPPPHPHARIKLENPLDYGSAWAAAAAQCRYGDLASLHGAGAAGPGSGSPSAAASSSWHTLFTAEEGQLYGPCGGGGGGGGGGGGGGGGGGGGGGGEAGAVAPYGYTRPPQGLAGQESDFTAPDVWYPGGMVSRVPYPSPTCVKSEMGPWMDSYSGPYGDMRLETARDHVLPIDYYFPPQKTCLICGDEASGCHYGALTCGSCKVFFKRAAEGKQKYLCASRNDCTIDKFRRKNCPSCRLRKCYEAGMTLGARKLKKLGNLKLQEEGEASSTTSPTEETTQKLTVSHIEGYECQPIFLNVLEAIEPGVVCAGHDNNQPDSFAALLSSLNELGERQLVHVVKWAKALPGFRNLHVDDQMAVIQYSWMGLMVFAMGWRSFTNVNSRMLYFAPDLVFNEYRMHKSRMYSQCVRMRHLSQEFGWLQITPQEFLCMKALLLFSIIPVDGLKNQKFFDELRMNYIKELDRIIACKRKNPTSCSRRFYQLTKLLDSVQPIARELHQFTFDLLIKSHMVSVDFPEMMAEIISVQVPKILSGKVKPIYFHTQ

Take `CN(C(=O)CO)c1c(I)c(C(=O)NCC(O)CO)c(I)c(C(=O)NCC(O)CO)c1I` (stereo not drawn): the Potency result in [1], in experiment [2], in experiment [3], in [4], in [5] and in [7] was “inactive” each time. Also, the Potency entry in experiment [9], in [10], in experiment [11], in experiment [12], in experiment [13] and in experiment [14] was “inactive” throughout. For the same molecule, the Potency entry in experiment [15] is “inactive”. Further, the call in [6] and in [8] was inactive.

In the case of `Cc1cccc(C)c1N(CCCc1cccnc1)C(=O)C(C)N` (stereo not drawn), the Potency result in experiment [1], in [2], in experiment [3], in [4], in experiment [5] and in experiment [7] was “inactive” in each case. Also, the Potency entry in experiment [9], in [10], in experiment [11], in experiment [13], in [14] and in experiment [16] was “inactive” each time. For the same molecule, the Potency result in experiment [17], in experiment [18], in experiment [15] and in experiment [19] was “inactive” in each case. Also, the call in experiment [6] and in [8] was inactive.

Consider `CCC(=O)NCCC1CCc2ccc3c(c21)CCO3` (stereo not drawn), for which the Potency entry in experiment [1], in [2], in experiment [3], in [4], in experiment [5] and in [7] was “inactive” in each case. For the same molecule, the Potency entry in [9], in [10], in experiment [11], in experiment [16], in [17] and in experiment [18] was “inactive” throughout. Also, the Potency entry in [15] and in experiment [19] was “inactive” in each case. Besides, the result in [6] and in experiment [8] was inactive. For the same molecule, the Potency in experiment [20] was 26.6 µM (active).

As to `O=C1CCC(=O)N1CO`, the Potency result in experiment [1], in [2], in experiment [3], in experiment [4], in [5] and in experiment [7] was “inactive” in each case. Moreover, the Potency entry in experiment [9], in experiment [10], in [11], in experiment [20], in experiment [13] and in [15] was “inactive” in each case. Further, the molecule was classed as inactive in experiment [6] and in [8].

Take `O=C(O)CC/C=C\CC[C@@H]1[C@@H](N2CCCCC2)[C@@H](O)C[C@@H]1OCc1ccc(-c2ccccc2)cc1`: the Potency entry in experiment [1], in experiment [2], in [3], in experiment [4], in experiment [5] and in [7] was “inactive” in each case. For the same molecule, the Potency result in experiment [9], in experiment [10], in experiment [11], in experiment [14], in experiment [17] and in [18] was “inactive” throughout. The Potency entry in experiment [15] and in [19] was “inactive” each time. The molecule was called inactive in [6] and in [8]. Also, the Potency in [20] was 13.3 µM (active).

With `C=C[C@]1(C)C[C@@H](OC(=O)CO)[C@]2(C)[C@H](C)CC[C@]3(CCC(=O)[C@H]32)[C@@H](C)[C@@H]1O`, the Potency entry in experiment [1], in [2], in experiment [3], in [4], in [5] and in [7] was “inactive” in each case. The Potency entry in experiment [9], in [10], in experiment [11], in [14] and in [15] was “inactive” in each case. The result in experiment [6] and in [8] was inactive.

In the case of `N#Cc1ccc2c(c1)N(CCCN1CCC(O)CC1)c1ccccc1S2`, the Potency entry in [1], in experiment [2], in experiment [3], in experiment [4], in experiment [5] and in experiment [7] was “inactive” in each case. The Potency entry in experiment [9], in experiment [10], in experiment [11] and in experiment [18] was “inactive” throughout. Also, the molecule was classed as inactive in experiment [6] and in [8]. In addition, the Potency in experiment [20] was 18.8 µM (active); in [13], 21.1 µM (active).
